# Anthrax LF inh2 – Bacillus anthracis LF protease inhibitors, primary screen, biochemical, multiplex microsphere, MLPCN library. inhibition, % at 10 µM. multiplex microsphere protease cleavage assay. 0.12% of 360,000 active. Lethal factor (Bacillus anthracis), P15917; further: plate controls were buffer without enzyme for full effect and enzyme alone for no effect
# Autofluor counter – counter-screen for toxin protease inhibitors: compound fluorescence. compound autofluorescence counterscreen, microsphere flow cytometry; active compounds read high. fluorescence intensity (concentration not given with the values). 3.1% of 360,000 active. AID 624483; in the data active means fluorescence intensity above about 16000; inconclusive means no clear call, values can overlap the other calls
# BoNT-F LC inh – BoNT/F light chain protease inhibitors, primary screen, biochemical, flow cytometry, MLPCN library; Multiplex microsphere protease cleavage assay; inhibition, % at 10 µM; 0.22% of 360,000 active; AID 588497, 2011; in the data active means inhibition above about 35%, passing the limit was not always enough; inconclusive means no clear call, values can overlap the other calls; further: plate controls were buffer without enzyme for full effect and enzyme alone for no effect
# BoNT-A LC inh2 – BoNT/A light chain protease inhibitors, primary screen, biochemical, flow cytometry, MLPCN library | multiplex microsphere protease substrate cleavage | inhibition, % at 10 µM | 0.17% of 360,000 active | AID 588499, 2011; further: plate controls were buffer without enzyme for full effect and enzyme alone for no effect
# MazEF act – activators of E. coli MazEF toxin-antitoxin RNase, primary screen, biochemical, fluorescence, uHTS; 0.32% of 350,000 active; Endoribonuclease toxin MazF (Escherichia coli (strain K12)), P0AE70; AID 504720, 2011; activation, % at 20 µM; FAM/BHQ RNA-DNA oligo cleavage fluorescence, 5 h; in the data active means activation above about 50%
# Target sequence (P0AE70 whole entry, looked up): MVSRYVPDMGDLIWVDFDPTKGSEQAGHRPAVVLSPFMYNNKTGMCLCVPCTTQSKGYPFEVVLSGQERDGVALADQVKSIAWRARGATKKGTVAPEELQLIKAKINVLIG
# Starred values were filed as active, the others as inactive; ? = inconclusive; . = not tested or not shown. Only some compounds are listed: those with a hit (about 3.7% of all), similar ones and a draw of the others. Unless noted, no stated cut-off is given here; in the data, active means inhibition above about 30%; inconclusive means no clear call, values can overlap the other calls; inactive means below that.
SMILES,Anthrax LF inh2,Autofluor counter,BoNT-F LC inh,BoNT-A LC inh2,MazEF act
Clc1cccc(Cc2c(C3CCCCC3)nc3ccc(Br)cn23)c1,1,4832,-8,0,.
Cn1cccc1/C=C1\SC(=Nc2ccccc2)NC1=O,13,3910,36*,2,-7
CC1CN=C(c2ccccc2)O1 (centres undefined),2,3712,-6,0,-5
CN(Cc1ccccc1)S(=O)(=O)c1cccc2cccnc12,-2,24517*,-3,-3,1
COCc1nnc(NC(=O)c2cc(Cl)ccc2OC)s1,-1,23665*,-5,-2,9
COC(=O)CSc1nnc(-c2ccc(S(=O)(=O)N3CCCCC3)cc2)o1,6,9120,-4,0,8
COc1ccccc1NC(=O)N1CCN(c2ccc3nnc(-c4ccc(F)cc4)n3n2)CC1,-4,4982,-3,0,20
Cc1sc(NC(=O)COc2cccc(-n3cnnn3)c2)c(C#N)c1C,-2,?,5,1,120*
O=C(c1ccccc1)c1ncc(C(F)(F)F)cc1Cl,-2,20699*,-5,-2,-2
Cc1nc(SC(C(=O)c2ccccc2)c2ccccc2)n[nH]1 (centres undefined),0,20864*,5,4,-7
Cn1cc(/C=C2/SC(=O)N(c3ccccc3)C2=O)c2ccccc21,6,2356,3,1,10
O=C(O)C1CC2C3CC(C(=O)O)C(C3)C2C1 (centres undefined),-6,3904,-6,0,5
CC(=O)c1ccc(N2CCN(C(=O)c3cccs3)CC2)c(F)c1,2,3145,4,0,2
COc1cccc(-n2c(SCC(=O)Nc3sc4c(c3C(N)=O)CCC4)nc3ccccc3c2=O)c1,-3,16606*,-2,-1,0
O=C(CSc1nc(Cc2ccccc2)nc2ccccc12)c1ccc2c(c1)OCCO2,0,4036,-1,1,-14
COC(=O)CC1SC(=O)NC1=Nc1ccccc1 (centres undefined),1,23324*,0,1,-1
Cc1ccccc1Cc1c(C)nc2nc(SCC(=O)NCc3ccco3)nn2c1C,-9,9154,8,2,0
COc1ccc(C(=O)N(C)c2ccccc2C(=O)NCCc2ccccc2)cc1,3,6074,1,-2,0
CC1CCc2cccc3c2N1c1cc(C#N)c(C#N)cc1O3 (centres undefined),1,23863*,0,-1,84*
Clc1ccc(OCc2nc(-c3ccccn3)n[nH]2)cc1,-2,19968*,-1,0,-20
CC(=O)c1ccc(NC(=O)C(C)Sc2nnnn2C)cc1 (centres undefined),0,23749*,-6,-4,-12
COc1ccccc1N(CC(=O)NC(C)(C)C)C(=O)Cn1nnc(-c2ccc(C)o2)n1,-7,9620,8,0,-6
O=C(NCc1ccccc1)c1ccc(-c2ccc(F)cc2)o1,-1,21149*,-2,?,0
Nc1c(NCCCN2CCOCC2)c2ccccc2oc1=O,2,21802*,-5,-4,4
CCOn1c(=O)c(-c2ccc(Br)cc2)[n+]([O-])c2ccccc21,0,4275,5,-3,3
SMILES,Anthrax LF inh2,Autofluor counter,BoNT-F LC inh,BoNT-A LC inh2,MazEF act
COc1ccc(-n2c(Cc3cccn3C)nnc2SCC(=O)NCc2ccc(F)cc2)cc1,0,5533,-5,-1,9
OC(c1ccc(F)c(F)c1)c1ncc(-c2cccc(C(F)(F)F)c2)[nH]1 (centres undefined),6,3657,4,0,.
CSc1ccc(CN2CCC(C)(Oc3cnc(Cl)c4ccccc34)C2)cc1 (centres undefined),-8,3827,-5,0,.
COC(=O)CCCCCCCCCCN1CCCCC1,-1,2559,-2,0,0
Cn1c(COc2ccccc2)nnc1SCC(=O)Nc1ccc(N2CCOCC2)c(Cl)c1,-4,17200*,-5,?,-9
CC(C)C[C@H]1CN(CCCC[C@H]2CNC(=O)C(=O)N2CCc2ccccc2)C(=O)C(=O)N1CC1CCCCC1,4,6581,-7,-1,.
O=C(OCC(=O)N1CCOCC1)c1ccc(Cl)nc1,-4,22562*,3,1,3
COc1ccc(C(O)c2cnc(C)n2Cc2ccccc2)cc1 (centres undefined),0,4123,-1,0,4
C=C1C(=O)OC2C=C(CO)C3OC3C3OC3(C)CC(OC(=O)/C(=C/C)COC(C)=O)C12 (centres undefined),0,3141,1,0,7
CC1CC(CC(C)C(=O)Nc2nncs2)C(=O)O1 (centres undefined),1,22855*,2,?,-5
CN(CC(=O)Nc1nc2ccccc2s1)S(=O)(=O)c1ccc(Br)cc1,0,21220*,4,3,-15
CCn1c(C)nc2cc(C(=O)NNC(=O)c3ccc(C)cc3)ccc21,-2,3950,-10,-1,2
Cc1ccc(-n2nc(C(=O)O)cc2-c2ccc(Cl)cc2)cc1,-3,4430,-1,-1,-7
COc1cccc(CNc2nc3cc(-c4ccccc4C)sc3c(=O)n2C)c1OC,0,3435,2,0,.
CCCCN1CCCCC1(C)C(=O)NCc1cccc(OC)c1 (centres undefined),8,4410,-8,0,.
O=C1NC(=S)S/C1=C/c1ccc(OC(=O)c2ccco2)cc1,1,6065,-5,-1,74*
Cc1nn(C)c(C)c1/C=C/C(=O)c1ccccc1,-4,24377*,-8,-6,0
O=C(Nc1ccc(C(F)(F)F)cc1)c1cccnc1N1CCOCC1,2,21885*,5,?,9
COC(=O)Nc1sccc1C(=O)Nc1sccc1C(=O)OC,-3,7544,2,2,-1
CCOc1ccc(C(=O)N2CCN(c3cccc(C)c3C)CC2)cc1,-1,17197*,-6,-2,-1
Cc1ccc(N2CC(C(=O)NCCN3CCOCC3)CC2=O)cc1 (centres undefined),-1,6072,9,0,6
O=C(CSc1nnc(-c2ccccc2)n1Cc1ccccc1)N1CCOCC1,-2,9234,0,1,1
CCOC(=O)N1CCN(C(=O)CN(Cc2ccc(Cl)cc2)S(=O)(=O)c2ccc(C)cc2)CC1,-2,24719*,-6,-4,-7
CC(=O)N(CCC1(C(C)C)CCOC(C)(C)C1)Cc1ccco1 (centres undefined),0,19564*,1,?,-3
O=C(CSc1nnc2n(C3CCCCC3)c(=O)c3ccccc3n12)OC1CCCCC1,0,19972*,-4,-2,-3
O=C(c1cnn2c(C(F)(F)F)cc(-c3ccc4c(c3)OCO4)nc12)N1CCCCC1,-10,8019,8,2,14
COc1ccc(N(CC(=O)Nc2ccc(F)c(Cl)c2)S(=O)(=O)c2c(C)noc2C)cc1,-4,16336*,0,0,-1
Cc1ccccc1Nc1nn2c(=O)c3ccccc3nc2s1,0,23125*,-2,0,31

# Screens as filed in PubChem BioAssay.
